Results from PubChem BioAssay.
The source made the active and inactive calls.

Assays:
[1] = system: PRMT1 (protein arginine N-methyltransferase 1); assay: PRMT1 binders on small-molecule microarrays, primary screen, biochemical, small-molecule microarray, 635 nm fluorescence (AID 1088); settings: small-molecule microarray binding, higher = more signal;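 note: binding of Prmt1 protein to compounds spotted on small-molecule microarray slides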
[2] = yeast growth modulation, basal conditions, primary screen, YJM789 clinical isolate, OD600, 24 h (AID 1089);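 note: growth of clinical yeast isolate S. cerevisiae YJM 789 seeded 1000 cells per well; test concentration not given here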; settings: S. cerevisiae YJM789 growth, higher = more signal, called active from +8 up or from −8 down
[3] = fission yeast growth modulation, primary screen, strain 972, OD600, 24 h, no modulator (AID 1090);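 note: basal condition with compound alone and no growth modifier present; test concentration not given here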; settings: S. pombe 972 growth, higher = more signal, called active from +8 up or from −8 down
[4] = S. cerevisiae growth modulation with rapamycin, primary screen, strain BY4716, OD600, 96 h (AID 1091); settings: higher = more signal, called active from +8 up or from −8 down; note: test concentration not given here
[5] = target: Torsin-1A-interacting protein 2 (Homo sapiens) (UniProt Q8NFQ8); assay: LULL1 binders on small-molecule microarray, primary screen, cell lysate, human LULL1 lysate, 635/667 nm fluorescence (AID 1092); settings: hLULL1 lysate binding, 635 nm fluorescence, higher = more signal;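 note: probe is lysate of COS7 cells overexpressing human LULL1; score merges per-feature 667 nm fluorescence with signal-to-noise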
[6] = E. coli growth modulation, two-sided OD650, primary screen, E. coli filamentation project, strain DRC41, 24 h (AID 1093); settings: OD650, 24 h, higher = more signal, called active from +8 up or from −8 down;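 note: MC1000 strain lacking acrAB efflux and sulA so SOS filamentation is blocked; test concentration not given here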
[7] = small-molecule microarray binders of probe aLefty2, primary screen, biochemical, biotinylated probe, 635/667 nm fluorescence (AID 1094); settings: higher = more signal;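 note: score merges spot fluorescence near 667 nm with spot signal-to-noise ratio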
[8] = system: Noggin (protein binding on small-molecule microarray); assay: Noggin binders on small-molecule microarray, primary screen, biochemical, 635/667 nm fluorescence (AID 1095); settings: 635 nm fluorescence, higher = more signal;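 note: score merges 667 nm feature fluorescence with signal to noise over triplicate slides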
[9] = target: Neurogenic locus notch homolog protein 3 (Homo sapiens) (UniProt Q9UM47); assay: NOTCH3 binders on small-molecule microarray, primary screen, biochemical, 635/667 nm fluorescence (AID 1096); settings: NOTCH3 binding, 635 nm fluorescence, higher = more signal
[10] = small-molecule microarray binders of probe aEGFR, primary screen, biochemical, biotinylated probe, 635/667 nm fluorescence (AID 1097); settings: higher = more signal;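 note: probe is a biotinylated anti-EGFR antibody binding compounds printed on slides; score combines fluorescence near 667 nm and signal to noise of each spot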
[11] = system: Plasmodium falciparum Sir2 (PF13_0152, Sir2A); assay: pfSir2 binders on small-molecule microarrays, primary screen, biochemical, small-molecule microarray, 635 nm fluorescence (AID 1098); settings: small-molecule microarray binding, fluorescence 635 nm; higher = more signal;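 note: score merges spot fluorescence intensity with its signal-to-noise ratio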
[12] = small-molecule microarray binders of probe aDKK1, primary screen, biochemical, biotinylated probe, 635/667 nm fluorescence (AID 1099); settings: higher = more signal;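 note: score merges 667nm spot fluorescence with signal to noise across triplicate slides; reference of the scale not given here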
[13] = small-molecule microarray binders of probe aCHRDL2, primary screen, biochemical, biotinylated probe, 635/667 nm fluorescence (AID 1100); settings: higher = more signal
[14] = splicing luciferase reporter signal modulators, primary screen, spliceosome inhibition project, cell-based, HEK293, splice +/- reporter (AID 1101); settings: luminescence, 24 h, higher = more signal, called active from +8 up or from −8 down;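 note: HEK293 cells carrying a splicing-competent luciferase reporter gene; test concentration not given here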
[15] = target: Fibroblast growth factor 10 (Homo sapiens) (UniProt O15520); assay: FGF10 binders on small-molecule microarrays, primary screen, biochemical, small-molecule microarray, 635 nm fluorescence (AID 1102); settings: FGF10 binding, fluorescence 635 nm, higher = more signal
[16] = system: glycogen synthase kinase-3 (GSK3A per assay name; protocol says GSK3B); assay: GSK3 binders on small-molecule microarrays, primary screen, biochemical, small-molecule microarray, 635 nm fluorescence, GSK3A (AID 1103); settings: small-molecule microarray binding, fluorescence 635 nm; higher = more signal; note: the record names both GSK3A and GSK3B
[17] = target: Epidermal growth factor receptor (Homo sapiens) (UniProt P00533); assay: EGFR binders on small-molecule microarrays, primary screen, biochemical, small-molecule microarray, 635 nm fluorescence (AID 1104); settings: EGFR binding, higher = more signal;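 note: score merges 667 nm emission intensity with spot signal to noise over triplicate slides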
[18] = target: Follistatin-related protein 3 (Homo sapiens) (UniProt O95633); assay: FSTL3 binders on small-molecule microarrays, primary screen, biochemical, small-molecule microarray, 635 nm fluorescence (AID 1105); settings: FSTL3 binding, higher = more signal;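 note: score merges emission near 667 nm and signal to noise per printed spot across three slides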
[19] = target: Dickkopf-related protein 1 (Homo sapiens) (UniProt O94907); assay: DKK1 binders on small-molecule microarrays, primary screen, biochemical, small-molecule microarray, 635 nm fluorescence scan (AID 1106); settings: DKK1 binding, higher = more signal;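 note: score merges emission near 667 nm with signal to noise over three replicate slides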
[20] = system: Inhibin beta A chain (activin A); assay: INHBA (activin A) binders on microarrays, primary screen, biochemical, small-molecule microarray, 635 nm fluorescence scan (AID 1107); settings: small-molecule microarray binding, higher = more signal;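 note: mouse activin A protein probed at 4.33 µg/mL on printed slides; score merges bound-protein fluorescence near 667 nm with spot signal-to-noise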

Chain of Follistatin-related protein 3 (Homo sapiens) (O95633 whole entry, looked up): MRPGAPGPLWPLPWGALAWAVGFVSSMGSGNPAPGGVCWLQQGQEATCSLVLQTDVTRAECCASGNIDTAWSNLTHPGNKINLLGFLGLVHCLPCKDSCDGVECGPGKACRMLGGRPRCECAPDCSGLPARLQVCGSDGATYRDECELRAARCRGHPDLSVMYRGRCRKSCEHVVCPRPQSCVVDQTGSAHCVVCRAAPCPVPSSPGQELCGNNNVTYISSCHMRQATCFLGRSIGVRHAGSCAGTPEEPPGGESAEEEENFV
Chain of Neurogenic locus notch homolog protein 3 (Homo sapiens) (Q9UM47 whole entry, looked up): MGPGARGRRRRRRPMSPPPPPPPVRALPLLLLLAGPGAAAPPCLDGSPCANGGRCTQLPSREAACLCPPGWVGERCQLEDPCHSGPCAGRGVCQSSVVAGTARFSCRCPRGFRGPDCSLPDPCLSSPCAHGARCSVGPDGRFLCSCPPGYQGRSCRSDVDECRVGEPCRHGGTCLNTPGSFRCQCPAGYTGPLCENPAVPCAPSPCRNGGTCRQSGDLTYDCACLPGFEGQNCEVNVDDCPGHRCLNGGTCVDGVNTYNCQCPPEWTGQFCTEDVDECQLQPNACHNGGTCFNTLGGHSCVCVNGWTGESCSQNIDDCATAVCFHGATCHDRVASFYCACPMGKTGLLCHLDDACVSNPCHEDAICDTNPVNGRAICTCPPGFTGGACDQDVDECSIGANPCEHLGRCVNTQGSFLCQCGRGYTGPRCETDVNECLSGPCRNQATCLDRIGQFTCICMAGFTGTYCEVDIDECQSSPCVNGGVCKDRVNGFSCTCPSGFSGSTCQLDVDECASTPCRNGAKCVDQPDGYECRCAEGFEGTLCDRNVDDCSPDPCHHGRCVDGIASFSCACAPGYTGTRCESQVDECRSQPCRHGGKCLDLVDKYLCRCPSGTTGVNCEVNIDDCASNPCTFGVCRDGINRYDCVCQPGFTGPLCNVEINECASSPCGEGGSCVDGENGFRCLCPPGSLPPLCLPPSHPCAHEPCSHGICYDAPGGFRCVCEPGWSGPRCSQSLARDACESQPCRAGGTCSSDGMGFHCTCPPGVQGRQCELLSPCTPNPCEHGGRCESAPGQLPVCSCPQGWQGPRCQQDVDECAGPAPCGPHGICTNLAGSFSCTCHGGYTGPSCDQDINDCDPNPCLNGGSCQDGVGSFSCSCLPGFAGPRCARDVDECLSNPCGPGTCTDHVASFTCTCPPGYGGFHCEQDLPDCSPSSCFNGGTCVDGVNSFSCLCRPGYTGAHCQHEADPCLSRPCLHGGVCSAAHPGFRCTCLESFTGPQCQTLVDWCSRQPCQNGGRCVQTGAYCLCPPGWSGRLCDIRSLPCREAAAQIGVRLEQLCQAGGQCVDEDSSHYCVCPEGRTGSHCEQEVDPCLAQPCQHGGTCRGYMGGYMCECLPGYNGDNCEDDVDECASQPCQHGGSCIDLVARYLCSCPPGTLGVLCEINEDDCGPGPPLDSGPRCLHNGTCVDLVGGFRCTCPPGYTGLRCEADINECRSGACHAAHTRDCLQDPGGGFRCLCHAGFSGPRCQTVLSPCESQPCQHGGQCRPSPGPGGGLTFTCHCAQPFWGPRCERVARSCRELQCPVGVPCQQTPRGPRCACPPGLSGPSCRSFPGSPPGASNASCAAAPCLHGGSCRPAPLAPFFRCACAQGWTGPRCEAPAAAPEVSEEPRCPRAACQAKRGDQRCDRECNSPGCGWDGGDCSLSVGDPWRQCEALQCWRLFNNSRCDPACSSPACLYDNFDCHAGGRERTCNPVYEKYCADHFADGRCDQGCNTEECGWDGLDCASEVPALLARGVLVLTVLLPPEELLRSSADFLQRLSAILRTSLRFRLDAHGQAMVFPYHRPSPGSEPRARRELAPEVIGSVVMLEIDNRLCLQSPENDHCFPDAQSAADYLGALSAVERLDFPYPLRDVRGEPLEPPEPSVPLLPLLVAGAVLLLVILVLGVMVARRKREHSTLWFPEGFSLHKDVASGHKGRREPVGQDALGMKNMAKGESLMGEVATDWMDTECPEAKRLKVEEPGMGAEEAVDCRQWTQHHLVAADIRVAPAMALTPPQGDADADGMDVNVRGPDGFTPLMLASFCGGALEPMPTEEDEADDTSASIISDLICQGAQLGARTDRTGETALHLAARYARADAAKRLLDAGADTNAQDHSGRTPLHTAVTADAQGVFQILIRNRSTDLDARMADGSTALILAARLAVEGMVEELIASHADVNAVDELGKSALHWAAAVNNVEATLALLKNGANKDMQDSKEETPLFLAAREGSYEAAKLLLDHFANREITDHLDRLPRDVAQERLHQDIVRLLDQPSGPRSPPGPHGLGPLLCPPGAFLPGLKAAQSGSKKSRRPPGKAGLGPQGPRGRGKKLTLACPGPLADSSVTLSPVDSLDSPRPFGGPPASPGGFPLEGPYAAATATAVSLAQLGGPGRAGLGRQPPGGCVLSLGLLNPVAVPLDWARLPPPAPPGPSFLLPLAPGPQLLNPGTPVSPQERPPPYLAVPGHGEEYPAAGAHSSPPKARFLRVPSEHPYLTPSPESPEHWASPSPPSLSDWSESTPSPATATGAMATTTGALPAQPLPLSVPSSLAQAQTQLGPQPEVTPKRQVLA
Chain of Epidermal growth factor receptor (Homo sapiens) (P00533 whole entry, looked up): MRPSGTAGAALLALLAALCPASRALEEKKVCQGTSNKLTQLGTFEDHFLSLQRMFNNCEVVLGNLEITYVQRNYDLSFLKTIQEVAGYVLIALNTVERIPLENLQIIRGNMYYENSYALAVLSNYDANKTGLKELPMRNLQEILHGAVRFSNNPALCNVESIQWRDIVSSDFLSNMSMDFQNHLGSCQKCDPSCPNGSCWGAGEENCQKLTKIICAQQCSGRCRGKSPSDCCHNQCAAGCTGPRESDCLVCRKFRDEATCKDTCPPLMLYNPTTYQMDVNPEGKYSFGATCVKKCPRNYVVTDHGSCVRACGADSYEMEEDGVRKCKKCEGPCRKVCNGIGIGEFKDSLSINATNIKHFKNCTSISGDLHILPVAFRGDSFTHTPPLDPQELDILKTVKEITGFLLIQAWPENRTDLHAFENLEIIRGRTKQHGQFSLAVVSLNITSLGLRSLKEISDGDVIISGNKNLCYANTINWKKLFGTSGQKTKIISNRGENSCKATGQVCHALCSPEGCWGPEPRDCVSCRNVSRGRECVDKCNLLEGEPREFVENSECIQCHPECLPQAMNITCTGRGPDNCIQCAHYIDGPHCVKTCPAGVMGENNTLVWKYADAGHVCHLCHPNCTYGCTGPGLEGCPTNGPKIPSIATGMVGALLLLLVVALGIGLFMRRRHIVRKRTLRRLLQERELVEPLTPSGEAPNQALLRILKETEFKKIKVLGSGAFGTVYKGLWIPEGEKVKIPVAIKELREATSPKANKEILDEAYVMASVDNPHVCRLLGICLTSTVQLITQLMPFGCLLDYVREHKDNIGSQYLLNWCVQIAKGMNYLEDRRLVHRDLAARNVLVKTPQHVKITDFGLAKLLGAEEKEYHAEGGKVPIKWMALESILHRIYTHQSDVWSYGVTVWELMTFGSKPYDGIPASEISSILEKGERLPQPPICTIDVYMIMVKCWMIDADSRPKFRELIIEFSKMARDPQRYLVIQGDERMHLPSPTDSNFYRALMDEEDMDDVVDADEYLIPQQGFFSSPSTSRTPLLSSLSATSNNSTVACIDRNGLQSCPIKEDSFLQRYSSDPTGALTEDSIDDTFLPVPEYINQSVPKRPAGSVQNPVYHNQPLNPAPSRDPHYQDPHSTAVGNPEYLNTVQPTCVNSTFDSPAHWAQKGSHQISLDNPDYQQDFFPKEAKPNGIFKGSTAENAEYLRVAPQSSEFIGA
Chain of Torsin-1A-interacting protein 2 (Homo sapiens) (Q8NFQ8 whole entry, looked up): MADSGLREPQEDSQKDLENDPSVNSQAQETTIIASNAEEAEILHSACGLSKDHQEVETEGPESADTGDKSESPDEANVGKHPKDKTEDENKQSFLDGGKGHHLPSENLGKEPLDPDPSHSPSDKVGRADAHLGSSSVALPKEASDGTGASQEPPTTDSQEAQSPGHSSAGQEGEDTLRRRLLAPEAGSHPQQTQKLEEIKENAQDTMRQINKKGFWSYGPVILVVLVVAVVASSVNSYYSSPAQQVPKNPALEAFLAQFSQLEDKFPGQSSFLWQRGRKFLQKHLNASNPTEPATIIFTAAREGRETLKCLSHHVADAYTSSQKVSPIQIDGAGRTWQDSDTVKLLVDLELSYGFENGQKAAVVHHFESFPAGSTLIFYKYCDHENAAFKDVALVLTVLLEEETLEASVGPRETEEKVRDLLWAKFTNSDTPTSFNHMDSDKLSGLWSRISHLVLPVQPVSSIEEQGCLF
Chain of Dickkopf-related protein 1 (Homo sapiens) (O94907 whole entry, looked up): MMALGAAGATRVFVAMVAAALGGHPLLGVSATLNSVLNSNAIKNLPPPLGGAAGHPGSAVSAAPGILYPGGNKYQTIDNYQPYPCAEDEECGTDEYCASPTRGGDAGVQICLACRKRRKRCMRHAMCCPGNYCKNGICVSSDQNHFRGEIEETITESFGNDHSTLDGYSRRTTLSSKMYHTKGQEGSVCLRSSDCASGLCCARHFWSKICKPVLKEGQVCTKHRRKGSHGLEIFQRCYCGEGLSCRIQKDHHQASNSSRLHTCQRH
Chain of Fibroblast growth factor 10 (Homo sapiens) (O15520 whole entry, looked up): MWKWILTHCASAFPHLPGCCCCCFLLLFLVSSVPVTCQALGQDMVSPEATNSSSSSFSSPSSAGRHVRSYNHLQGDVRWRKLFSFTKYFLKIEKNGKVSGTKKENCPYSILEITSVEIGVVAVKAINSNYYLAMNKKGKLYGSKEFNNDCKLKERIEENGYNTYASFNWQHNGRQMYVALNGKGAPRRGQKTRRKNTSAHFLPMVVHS

| SMILES | composite z-score [1] | z-score [2] | z-score [3] | z-score [4] | composite z-score [5] | z-score [6] | composite z-score [7] | composite z-score [8] | composite z-score [9] | composite z-score [10] | composite z-score [11] | composite z-score [12] | composite z-score [13] | z-score [14] | composite z-score [15] | composite z-score [16] | composite z-score [17] | composite z-score [18] | composite z-score [19] | composite z-score [20] |
| --- | --- | --- | --- | --- | --- | --- | --- | --- | --- | --- | --- | --- | --- | --- | --- | --- | --- | --- | --- | --- |
| COc1cc(OC)c(C(O)C2C=CC3C(=O)N(c4ccccc4)C(=O)C3N2Nc2ccccc2)cc1Br (stereo not given) | 1.2 | -0.465 (inactive) | 1.09 (inactive) | 0.326 (inactive) | 2.53 | -0.604 (inactive) | 0.167 | 0.0401 | 0.862 | -0.0828 | 1.53 | 0.184 | 0.612 | 0.528 (inactive) | 0.247 | 0.176 | -0.487 | 0.39 | -0.386 | 0.791 |
| COCCOC(=O)N1C(=O)[C@@]2(c3ccccc31)[C@H](C(=O)N1CCN(c3ncccn3)CC1)[C@H]1C(=O)O[C@H](c3ccccc3)[C@H](c3ccccc3)N1[C@@H]2c1ccc(O)cc1 | 1.55 | 0.232 (inactive) | 1.07 (inactive) | 1.72 (inactive) | 2.25 | 1.48 (inactive) | -0.122 | 0.161 | 0.679 | -0.184 | 1.59 | 0.184 | 0.573 | 0.554 (inactive) | 0.745 | 0.53 | 0.0611 | -0.11 | 0.278 | -0.66 |
| CCCC[C@@H]1C[C@H]1[C@@H](NC(=O)c1ccccc1)c1ccc(C(F)(F)F)cc1 | -0.914 | 0.82 (inactive) | 0.987 (inactive) | 0.151 (inactive) | -0.962 | -0.582 (inactive) | 0.161 | 0.337 | -0.769 | -0.15 | -0.829 | 0.455 | 0.926 | -0.188 (inactive) | -0.896 | -1.74 | -1.09 | -0.683 | -0.993 | 0.986 |
| COC(=O)[C@@]1(Cc2ccc(OC)cc2)[C@H]2c3cc(C(=O)N(C)C)n(Cc4ccc(Cl)c(C(F)(F)F)c4)c3C[C@H]2CN1C(=O)c1ccccc1 | 0.295 | 1.01 (inactive) | 1.38 (inactive) | 2.98 (inactive) | 3.06 | -0.397 (inactive) | 0.539 | -0.0329 | 1.02 | 0.35 | 0.546 | 1.45 | 1.49 | 0.524 (inactive) | 0.523 | 0.363 | -0.242 | 0.83 | -1.12 | 0.986 |
| CC(C)(C)N1CC=CC23O[C@@H]4C=CCOC(=O)[C@@H]4[C@H]2C(=O)N(CCCCCCO)[C@@H]3C1=O (stereo not given in full) | -0.911 | -1.54 (inactive) | -1.27 (inactive) | -0.369 (inactive) | 1.39 | -0.351 (inactive) | -0.101 | -1.27 | -0.729 | -0.163 | 1.09 | -0.102 | 0.65 | 0.804 (inactive) | -1.59 | -0.708 | -1.04 | -1.34 | -1.34 | 0.294 |
| C=CCC(OC(C)=O)[C@@H]1[C@@H](N(Cc2cccc3ccccc23)C(=O)c2cccc3ccccc23)c2cc(OCCCO)ccc2N1C(=O)c1ccc(-c2ccccc2)cc1 (stereo not given in full) | 0.159 | -0.551 (inactive) | 0.169 (inactive) | -0.725 (inactive) | 0.465 | -0.61 (inactive) | -0.027 | 0.163 | -0.287 | -0.0104 | 0.17 | 0.0752 | -0.0302 | -0.566 (inactive) | 0.0819 | 0.0512 | 0.364 | -0.184 | 0.0116 | 0.855 |
| O=C1C=C(c2ccccc2)C(=O)c2ccc([C@H]3Oc4ccccc4S(=O)(=O)N4CCC[C@@H]34)cc21 | -0.208 | -0.818 (inactive) | -14.9 (active) | 0.696 (inactive) | -1.27 | 1.66 (inactive) | -0.18 | -0.144 | -0.272 | -0.119 | -0.186 | -0.39 | -0.6 | 0.781 (inactive) | -0.101 | -0.191 | 0.496 | -0.266 | 0.714 | 1.04 |
| COC(=O)c1ccc([C@H](NC(=O)c2ccco2)[C@]2(C)C[C@H]2C2CCCCC2)cc1 | -1.67 | 0.0339 (inactive) | 0.17 (inactive) | 0.605 (inactive) | 1.45 | -1.49 (inactive) | -0.0986 | -0.586 | -0.436 | -0.192 | -1.05 | 0.642 | 1.06 | 2.43 (inactive) | -0.32 | -1.22 | -0.808 | -1.03 | -1.09 | 0.447 |
| CCCCCCCCCCC(O)C1C=CC2C(=O)N(C)C(=O)C2N1NC(=O)OC(C)(C)C (stereo not given) | 0.76 | 0.258 (inactive) | -16.5 (active) | -1.97 (inactive) | 2.18 | -2.14 (inactive) | -0.0725 | -0.765 | 0.0249 | -0.128 | 0.18 | -0.0906 | 0.0331 | 11.3 (active) | -0.737 | 0.386 | -0.0167 | -0.112 | -0.145 | 0.417 |
| CN(C)CCCNC(=O)[C@@H]1c2ccccc2C(=O)N(Cc2ccccc2Cl)[C@H]1c1ccc(CO)cc1 | 0.226 | -0.34 (inactive) | -1.32 (inactive) | -1.04 (inactive) | 2.25 | 0.596 (inactive) | -0.295 | -0.611 | -0.247 | 0.0733 | -0.405 | 0.0414 | 0.366 | -0.738 (inactive) | -0.497 | 0.333 | -0.493 | -0.89 | 0.0146 | 0.828 |
